Assay results reported in PubChem BioAssay (NCI).
Compounds without any hit were thinned out: in the full panel of roughly 79,000, 15% have a hit. Active and inactive are the calls of the source. Rule as the data show it: active = growth inhibition above about 70%; inactive = the rest. *1 amine or outer side, *2 acyl side, *3 side chain or, on linkers, in order; H or OH if unused. Where a SMILES comes first, the peptide text is derived from it. Bridges are numbered along the chain shown (N, C = ends). Roman numbers before positions name the chains, in order. [ ]: non-standard residue; d: D form. Actinocin(1to9) = Cc1c2oc3c(C)ccc(C(=O)[*:2])c3nc-2c(C(=O)[*:1])c(N)c1=O; NMeV = CN[CH](C(=O)O)C(C)C; Aze = O=C(O)[CH]1CCN1; Sar = CNCC(=O)O

Experiments:
[1] = NCI Yeast Anticancer Drug Screen. Data for the rad50 strain (AID 155);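 also: 0% = growth of vehicle-only cultures of the same strain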; conditions: S. cerevisiae rad50 strain growth inhibition; at 50.0 µM; stronger effect = higher value
In short: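 Yeast carrying a defined DNA repair defect were exposed to test compounds, and growth was compared with vehicle-treated controls to give percent inhibition.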

[2] = NCI Yeast Anticancer Drug Screen. Data for the mec2-1 strain (AID 157); conditions: S. cerevisiae mec2-1 strain, at 50.0 µM, stronger effect = higher value
In short: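 Compounds were applied to mec2-1 yeast cells. Their growth was then compared with that of vehicle-treated cultures to give growth inhibition.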

[3] = NCI Yeast Anticancer Drug Screen. Data for the sgs1 mgt1 strain (AID 161);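 also: 0% = growth of cultures given vehicle only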; conditions: S. cerevisiae sgs1 mgt1 strain, at 50.0 µM, stronger effect = higher value
In short: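 This yeast growth screen uses a strain with defined DNA-repair lesions; compound-treated growth is compared with vehicle-treated growth.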

[4] = NCI Yeast Anticancer Drug Screen. Data for the cln2 rad14 strain (AID 165);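 also: 0% = growth equal to vehicle treated cultures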; conditions: S. cerevisiae cln2 rad14 strain, at 50.0 µM, stronger effect = higher value
In short: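 Strain: cln2 rad14 yeast, altered in cell cycle control and DNA damage repair. Read-out: growth inhibition vs vehicle.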

[5] = NCI Yeast Anticancer Drug Screen. Data for the bub3 strain (AID 167); conditions: S. cerevisiae bub3 mutant strain, at 50.0 µM, stronger effect = higher value
In short: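 Compounds were applied to a genetically altered yeast strain carrying a cell-cycle control defect. Growth inhibition was scored against vehicle-treated controls.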

[6] = NCI Yeast Anticancer Drug Screen. Data for the mlh1 rad18 strain (AID 175); conditions: S. cerevisiae mlh1 rad18 strain growth inhibition; at 50.0 µM; stronger effect = higher value
In short: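 A repair-deficient yeast strain is exposed to test compound, and growth is scored relative to vehicle-treated controls.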

Measured: growth inhibition

CC(=O)N(C)Nc1ccccc1
inactive: [1] 2.45% | [2] -10.7% | [3] 17.9% | [4] -7.4% | [5] 19.7% | [6] -17.6%

Cc1cn(C)c2c1-c1c(cnn1-c1ccccc1)CC2
inactive: [1] 15.6% | [2] 3.75% | [3] 44% | [4] -2.4% | [5] 4.8% | [6] 23.4%

Cc1cn(C2CC(O)C(CO)O2)c(=O)nc1NC1CC1 (centres undefined)
inactive: [1] -7% | [2] 3.45% | [3] -1% | [4] -13% | [5] 0.6% | [6] 3.15%

Cc1c2oc3c(C)ccc(C(=O)NC4C(=O)NC(C(C)C)C(=O)N5CCCC5C(=O)N(C)CC(=O)N(C)C(C(C)C)C(=O)OC4C)c3nc-2c(C(=O)NC2C(=O)NC(C(C)C)C(=O)N3CCC3C(=O)N(C)CC(=O)N(C)C(C(C)C)C(=O)OC2C)c(N)c1=O (centres undefined) (I: TV[Aze][Sar][NMeV] / II: TVP[Sar][NMeV]; ester I:1-I:C, II:1-II:C; linker I:N-II:N via Actinocin(1to9); configuration not given here)
active: [1] 90.3% | [2] 92.2% | [3] 92.5% | [4] 86.8% | [5] 89% | [6] 90%

N#C/C(=C\c1ccccn1)c1nc(-c2ccc(Cl)cc2)cs1
inactive: [1] -9.6% | [2] -27.9% | [3] -12.7% | [4] -0.1% | [5] 0.5% | [6] -14.6%

O=C1CC(=O)N(CCc2ccccc2)S(=O)(=O)N1CCc1ccccc1
inactive: [1] -8.9% | [2] -21.4% | [3] -14.2% | [4] 30.4% | [5] -15.2% | [6] -32.8%

O=S(=O)(O)C(O)Cc1cccc2ccccc12 (centres undefined)
inactive: [1] 2.2% | [2] -8.25% | [3] 1.3% | [4] -40.2% | [5] -17.8% | [6] -0.3%

Oc1ccc(O)c2c1CC=CC2
inactive: [1] 12.2% | [2] 22.6% | [3] 27.9% | [4] 13% | [5] 18.3% | [6] 16.4%

NC(=S)N/N=C\CC(O)(C(F)(F)F)C(F)(F)F
inactive: [1] -16.7% | [2] -19.2% | [3] -7.45% | [4] 0.5% | [5] 7.1% | [6] -2.3%

COc1ccc(CC#N)cc1OC
inactive: [1] 6.5% | [2] -8.3% | [3] -5.6% | [4] -54.8% | [5] -31.4% | [6] -5.2%

CC1=C[C@@H]2[C@@H](CC(CO)=C[C@H]3[C@@H]4C(C)(C)[C@]4(OCC(C)C)[C@H](OCC(C)C)[C@@H](C)[C@]23O)C1=O
inactive: [1] -13.7% | [2] -14.2% | [3] -55.5% | [4] -0.1% | [5] -69.2% | [6] -13.9%

Cc1ccc(C(=O)Nc2c(C)cccc2C)cc1
inactive: [1] 3.45% | [2] -40.7% | [3] 13.5% | [4] 3.65% | [5] -4.7% | [6] -5.95%

Cc1cc(C)c([N+](=O)[O-])c(N)n1
inactive: [1] 8.45% | [2] -6.6% | [3] -5.85% | [4] -52% | [5] 1.2% | [6] -12.1%

C/C(=N\OC(=O)c1c(-c2c(Cl)cccc2Cl)noc1C)c1ccccc1O
inactive: [1] 1.5% | [2] -23.4% | [3] -1.6% | [4] 12.2% | [5] -21.9% | [6] -4.75%

N#CC1CCCC[N-]1.[NH-]CC[N-]CC[NH-].[Pt+4] (centres undefined)
inactive: [1] 57.9% | [2] 17.2% | [3] 53.6% | [4] -10.1% | [5] 4.05% | [6] 43%

CC(C)(C)[Si](C)(C)OC1C(=O)C[C@H]2CCCC[C@@H]12 (some centres undefined)
inactive: [1] -6.75% | [2] 0.85% | [3] -1.75% | [4] 17.1% | [5] 10.2% | [6] 22.3%

CC1=CC(O)(c2ccccc2)C(N2CCOCC2)N1O (centres undefined)
inactive: [1] -2.85% | [2] -25.6% | [3] -3.5% | [4] 13.6% | [5] 23.4% | [6] -8.55%

Cc1ccc(-c2nc(SCc3ccc(Cl)cc3)[nH]c(=O)c2CCO)cc1
inactive: [1] 55.5% | [2] 14.3% | [3] 38.8% | [4] 34.4% | [5] 47.7% | [6] 32.2%

CCOC(=O)C1C(=O)CC(C)(O)C(C(=O)OCC)C1c1ccc(N(C)C)cc1 (centres undefined)
inactive: [1] -32.7% | [2] -15.7% | [3] -3.6% | [4] -37% | [5] -1.4% | [6] -10.2%

Cc1ccc(N2C(=O)/C(=C/c3ccc(N(CCC#N)CCC#N)cc3C)N=C2c2cc([N+](=O)[O-])ccc2Cl)cc1
inactive: [1] 8.85% | [2] 14.5% | [3] 32.6% | [4] 35.2% | [5] 30.4% | [6] 19.9%

c1ccc(Cc2ncc(-c3ccccc3)cc2-c2ccccc2)cc1
inactive: [1] -19.4% | [2] -14.8% | [3] 3.1% | [4] 3.65% | [5] 7.3% | [6] 4.2%

C/C(=C(/C)c1cc[n+](C)cc1)c1cc[n+](C)cc1
inactive: [2] 60.6% | [3] 67% | [4] 44.4% | [5] 56.3% | [6] 68.5%
active: [1] 74.4%

COc1ccc(/C(=N\O)C(c2ccc(OC)cc2)C(Cl)(Cl)Cl)cc1 (centres undefined)
inactive: [1] 52.8% | [2] 38.9% | [3] 38.9% | [4] 14.7% | [5] 16.6% | [6] 44.9%

Clc1cccc(C=NC23CC4CC(CC(C4)C2)C3)c1Cl
inactive: [1] -20.2% | [2] -36.5% | [3] -40.3% | [4] -6% | [5] -22.6% | [6] -10.2%

CCN(CC)CCCC(C)n1c(SC)nc2cc(Cl)ccc21 (centres undefined)
inactive: [1] -11.5% | [2] -32.9% | [3] 9% | [4] -32.6% | [5] 7.2% | [6] -7.7%

CC12CC(c3ccccc3)C(C)(C(c3ccccc3)=C1c1ccccc1)C2(O)c1ccccc1 (centres undefined)
inactive: [1] -2.85% | [2] 0.1% | [3] 12.7% | [4] -13.3% | [5] -2.45% | [6] 13.4%

O=c1c(-c2c(-c3ccccc3)oc3ccc(Cl)cc3c2=O)c(-c2ccccc2)oc2ccc(Cl)cc12
inactive: [1] 18.9% | [2] 3.9% | [3] 5.3% | [4] 7.25% | [5] 17.3% | [6] 3.75%

Cc1cc(N=[N+]=[N-])c2ccc(Cl)cc2n1
inactive: [1] -8.15% | [2] 1.05% | [3] -5.55% | [4] -47% | [5] 8.55% | [6] 33.1%

O=C(NP(=O)(O)NC(Cc1ccccc1)C(=O)O)OCc1ccccc1 (centres undefined)
inactive: [1] -7.45% | [2] -6.65% | [3] 4.1% | [4] -18.9% | [5] 1.8% | [6] -12.2%

N/C(=N\N=C\c1c[nH]c2cc(C(F)(F)F)ccc2c1=O)NO
inactive: [1] -10.9% | [2] -7.45% | [3] 28.4% | [4] 11.1% | [5] 2.9% | [6] 2.25%

O=c1[nH]c2cc3[nH]c4ncccc4c(=O)c3cc2[nH]1
inactive: [1] -3.7% | [2] 0.15% | [3] -22.7% | [4] 8.15% | [5] -1.15% | [6] 21.3%

Cc1ccc(/C(O)=C/c2nc3c(nc2NC24CC5CC(CC(C5)C2)C4)c(=O)oc2ccccc23)cc1
inactive: [1] 5.65% | [2] -0.65% | [3] -6.7% | [4] -3.7% | [5] 6.1% | [6] 1.85%

Cn1nnc2c(C(N)=S)ncn2c1=O
inactive: [1] 30.1% | [2] 11% | [3] 10.7% | [4] 19.6% | [5] 17.9% | [6] 22%

CN(C)c1nc(=O)c2ccccc2o1
inactive: [1] -41% | [2] -14.1% | [3] -28.4% | [4] -36.5% | [5] -7.75% | [6] -5.05%

COc1ccc2ncc(C)c(CO)c2c1
inactive: [1] 3.25% | [2] -6.05% | [3] -1.65% | [4] -50.9% | [5] 0.75% | [6] -2.65%

CC1CC(c2ccccc2)Nc2nc3ccccc3n21 (centres undefined)
inactive: [1] 5.65% | [2] 3.45% | [3] -4.7% | [4] 7.95% | [5] 5.65% | [6] -14.3%

CC(=O)NC1=N/C(=C\c2ccc(Cl)cc2)C(=O)N1/C=C1\C(=O)Oc2ccccc2C1=O
inactive: [1] 50% | [2] 13.9% | [3] 24.9% | [4] 26% | [5] 49.7% | [6] 41.9%

CC(C)CCOc1ccc(CCO)cc1
inactive: [1] 0.45% | [2] -8.9% | [3] -4.5% | [4] -7.75% | [5] -36.4% | [6] -24.8%

COc1ccc2nc3cc([N+](=O)[O-])ccc3c(Nc3ccc(S(=O)(=O)NC(C)=O)cc3)c2c1
active: [1] 76.3% | [6] 75.2%
inactive: [2] 36.4% | [3] 67.8% | [4] 36% | [5] 64.5%
